Compounds without any hit were thinned out: in the full panel of roughly 83,000, 20% have a hit.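 Compound tested at a single concentration for 48 hours in 96-well plates; a percent growth value below 10 was scored as active.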 A number with no mark means an inactive call. The source made the active and inactive calls.
How the values were obtained:
Assay in all cases: NCI-60 one-dose screen, 48 h (100 = growth as untreated, 0 = no growth, -100 = all killed)
[1] = system: T-47D breast; details: 10 µM unless noted
[2] = system: BT-549 breast; details: 10 µM unless noted
[3] = system: MDA-MB-435 melanoma; details: 10 µM unless noted
[4] = system: SW-620 colon; details: 10 µM unless noted
[5] = system: MCF7 breast; details: 10 µM unless noted
[6] = system: HCT-116 colon; details: 10 µM unless noted
[7] = system: HCC-2998 colon; details: 10 µM
[8] = system: KM12 colon; details: 10 µM unless noted

Row | Structure (SMILES) | growth [1] | growth [2] | growth [3] | growth [4] | growth [5] | growth [6] | growth [7] | growth [8]
1 | CC(=O)CC1CCCC1c1ccc2ccccc2c1 (stereo not given) | 90% | 109% | 111% | 106% | 95.9% | 104% | 86.8% | 106%
2 | CN(C)C[C@@H]1CCn2cc(c3ccccc32)C2=C(C(=O)NC2=O)c2cn(c3ccccc23)CCO1 | 21.2% | -3.62% (active) | 20.2% | -57.6% (active) | -58.8% (active) | -69.4% (active) | 22% | 3.55% (active)
3 | CCN(CC)Cc1cc(Nc2cc(C(F)(F)F)c(C#N)c3nc4ccccc4n23)ccc1O | -1.95% (active) | 8.37% (active) | 16.9% | 14.7% | 8.72% (active) | 4.67% (active) | 20.2% | 10.8%
4 | N#Cc1c(-c2ccc(C(F)(F)F)cc2)c(F)c(NCCC2CCC(O)C2)n2c1nc1ccccc12 (stereo not given) | 67.9% | 30.1% | 84.1% | 55.6% | 46.2% | 30.7% | 80.7% | 57.9%
5 | COc1cnc2c(c1)C(=O)c1c-2n(CCCN2CCC(O)CC2)c(=O)c2cc(Cl)ccc12 | 42.8% | 46.9% | 76.1% | -32.1% (active) | 0.872% (active) | -60% (active) | 51.5% | 45%
6 | CCn1cc(-c2ccnc3[nH]c(-c4cccc(CN(C)C)c4)cc23)c(-c2ccc(NC(=O)N(C)C)cc2)n1 | 58% | 14.1% | 51.3% | 2.66% (active) | 16.1% | 8.47% (active) | 60% | 11.1%
7 | C=CCCCC(=O)CCC(=O)OCC1O[C@@H](O[C@@H]2C(O)[C@@H](OC(C)=O)C(C)O[C@H]2O[C@H](CC=C)CCCCC)C(O)[C@@H](OC(=O)/C(C)=C/C)[C@@H]1OC(=O)/C=C/c1ccccc1 (stereo not given in full) | -5.16% (active) | 16.7% | 9.15% (active) | 30.6% | 17.6% | 13.7% | 44.1% | 22.3%
8 | CNC(=O)c1cnc(C)nc1-c1cc(C(C)(C)C)c(O)c(C(C)(C)C)c1 | 99.3% | 101% | 98.5% | 112% | 93.4% | 96.3% | 127% | 96.4%
9 | O=C(Cc1ccc(/C=C/C(=O)c2ncc[nH]2)cc1)Nc1ccc(S(F)(F)(F)(F)F)cc1 | 57.6% | 64.3% | 56.1% | 10.4% | 12.4% | -73.6% (active) | 78.9% | 8.06% (active)
10 | CCNC(=O)Nc1nc2ccc(Oc3ccnc(C(=O)NC)c3)cc2s1 | 62.6% | 90.6% | 3.1% (active) | 45.8% | 36.9% | 56% | 71.9% | 33.4%
11 | Cc1cc(O)cc(-c2c(-c3ccnc(-c4cccnc4)c3)cnn2C)c1 | 29.3% | 75.1% | 61.9% | 83.4% | 43.5% | 71.9% | 88.2% | 68.6%
12 | Cc1cnc(Nc2ccc(OCCN3CCCC3)cc2)nc1Nc1cccc(S(=O)(=O)NC(C)(C)C)c1 | 12.5% | -0.344% (active) | 13.5% | -21.3% (active) | 0.924% (active) | 1.03% (active) | -25.9% (active) | 5.75% (active)
13 | Cc1ccsc1C(NC(=O)c1ccccc1)c1cc(Cl)c2cccnc2c1O (stereo not given) | 24.1% | 35.4% | 30.5% | 18.8% | 21.8% | 13.7% | 45% | 22%
14 | COC(=O)CCCNc1c(-c2c(O)c(O)cc3c(O)c(-c4c(C)cc5c(-c6nc7ccccn7c6NCCCC(=O)OC)c(O)c(O)cc5c4O)c(C)cc23)nc2ccccn12 | 26.1% | 16% | 20.7% | 60.1% | 18.2% | 7.23% (active) | 71.6% | 31.8%
15 | O=C(Cc1ccccc1)Nc1nnc(NC2CCN(c3nnc(NC(=O)Cc4ccccc4)s3)CC2)s1 | 84% | 82% | 102% | 99.8% | 87.4% | 89.2% | 101% | 59.2%
16 | CCN(CC)CCN1C(=O)c2cccc3c(-c4ccc5c(c4)ncn5C4CCCCC4)ccc(c23)C1=O | -9.17% (active) | 4.57% (active) | 17% | 11.2% | -7% (active) | -66.1% (active) | 36.7% | 24.3%
17 | CC(C)(O)CC(=O)NCCn1ccc2ncnc(Nc3ccc(Oc4cccc(C(F)(F)F)c4)c(Cl)c3)c21 | -18.8% (active) | 17.5% | 14.3% | 14.1% | 14.3% | 0.422% (active) | -27.2% (active) | 9.88% (active)
18 | O=C(Nc1ccc(N=Nc2ccccc2)cc1)c1cccc2ccccc12 | 66.3% | 53.5% | -17.2% (active) | 40% | 42% | 36.1% | 78.5% | 47.7%
19 | COc1ccc(/C(C)=C(\c2ccc(Cl)cc2)c2ccc(OCCN3CCCCCC3)cc2)cc1 | 39.6% | 63.5% | 65.9% | 45% | 36.5% | 38.3% | 82.1% | 31.2%
20 | COc1cc2c(cc1O)c(=O)n(CCN(C)C)c1c3cc4c(cc3ncc21)OCO4 | 4.79% (active) | -15.5% (active) | -59.7% (active) | 1.96% (active) | 2.14% (active) | 2.63% (active) | -38.6% (active) | -11.6% (active)
21 | Cc1cc(N(CCNc2ccnc3cc(Cl)ccc23)Cc2ccc3c(c2)OCO3)nc(N2CCN(C)CC2)n1 | -36.9% (active) | 21.6% | -62.6% (active) | 2.88% (active) | 15.3% | 9.43% (active) | -30.8% (active) | 62.6%
22 | CN(c1ncccc1CNc1nc(Nc2ccc3c(c2)CC(=O)N3)ncc1C(F)(F)F)S(C)(=O)=O | -2.8% (active) | -10.5% (active) | -9.58% (active) | 0.466% (active) | 2.39% (active) | 1.07% (active) | -13.5% (active) | 1.83% (active)
23 | CCCCN1CCCC[C@@H]1C(=O)N[C@H](C(=O)N(C)[C@H](CCc1nc(C(=O)N[C@@H](Cc2ccccc2)C[C@H](C)C(=O)OC)cs1)C(C)C)C(C)C | 45.3% | 52.3% | -6.94% (active) | 85.3% | 35.6% | 41.5% | 67.6% | 47.7%
24 | Cc1cc2c(-c3nc4ccccn4c3NC34CC5CC(CC(C5)C3)C4)c(O)c(O)cc2c(O)c1-c1c(C)cc2c(-c3nc4ccccn4c3NC34CC5CC(CC(C5)C3)C4)c(O)c(O)cc2c1O | -0.388% (active) | 9.45% (active) | 16.5% | 23.5% | 12.3% | 12% | 31% | 19.8%
25 | C=C1C(=O)O[C@H]2[C@H]1CC/C(Cn1cc(-c3cc(C)c(C)cc3C)nn1)=C\CC[C@@]1(C)O[C@@H]21 | -46.8% (active) | -66.1% (active) | -56.3% (active) | -79.2% (active) | -62.3% (active) | -87.4% (active) | -91.7% (active) | 14.1%
26 | Cc1cn(-c2cc(NC(=O)c3ccc(C)c(Nc4nccc(-c5cccnc5)n4)c3)cc(C(F)(F)F)c2)cn1 | 45.6% | 24.2% | -11.9% (active) | 60% | 12.8% | 42.6% | 63.8% | 30%
27 | CCCCCCCC(=O)SCC/C=C/[C@@H]1CC(=O)NCc2nc(co2)C2=N[C@@](C)(CS2)C(=O)N[C@@H](C(C)C)C(=O)O1 | -5.12% (active) | 13.2% | -31.8% (active) | -29.2% (active) | 14.9% | -63.2% (active) | -68.8% (active) | 1.36% (active)
28 | O=C(NCCO)Nc1ccc(-c2nc(N3CCOCC3)c3cccn3n2)cc1 | -32.6% (active) | -5.61% (active) | -6.22% (active) | 22.3% | 7.74% (active) | 20.4% | 24% | 14.7%
29 | COC(=O)Nc1nc2ccc(C(=O)c3ccc(N(C)C4COC4)cc3)cc2[nH]1 | 57.5% | 9.02% (active) | -25.5% (active) | 28.5% | 16.3% | 7.08% (active) | 11% | 15.7%
30 | CC(=O)O[C@]1(C)C[C@H](O)[C@]2(O)C=CO[C@H](O[C@@H]3O[C@H](CO)[C@@H](O)[C@H](O)[C@H]3O)[C@@H]21 | 92% | 94.6% | 102% | 113% | 94.4% | 98.1% | 116% | 95.1%

— PubChem BioAssay (NCI)
